In ChEMBL document CHEMBL3988442, “University of Dundee, Small-Polar-MMV Screening Library” (2021):
Out of some 48,000 compounds screened, about 13,000 (27%) showed an effect of 50% or more. The list shows a part of the results.

Tested on: Wolbachia pipientis
Test: Anti-Wolbachia Cell-Based Screen
Format: functional
Design: scale not given: in the data most compounds retested in dose-response had high values
Settings: 5 µM

Row | Compound | Percent Effect [%]
1 | O=C(NCCNc1ncccn1)N(Cc1ccc(F)cc1F)C1CC1 | -5.455
2 | CCNS(=O)(=O)c1ccc(C)c(C(=O)N(CCC#N)Cc2ccco2)c1 | -4.86
3 | CCCc1ccc(CN2CCN(C(=O)C(C)C)[C@@H]3CS(=O)(=O)C[C@@H]32)o1 | 2.422
4 | Cn1cc(CN2CCc3c(nnn3C)C2COCc2ccccc2)cn1.O=C(O)C(F)(F)F (stereo unspecified) | -8.957
5 | CCOc1ccc(C2CC(=O)Nc3c2c(=O)nc2sccn32)cc1 (stereo unspecified) | 17.16
6 | Cc1csc(C2(NCCC(=O)N3CCOCC3)CCCC2)n1 | -0.7458
7 | N#Cc1ccc(CSCCN2CCOCC2)cc1 | -1.754
8 | CC(=O)N1CCO[C@H]2[C@H](OCCCn3cccn3)CC[C@@H]21.O=C(O)C(F)(F)F | 121.4
9 | CC(C)C1CN(C(=O)c2nccnc2N)CCS1 (stereo unspecified) | -3.274
10 | CC(C)c1nccn1C1CCCN(C(=O)c2cnn(C)c2C2CC2)C1 (stereo unspecified) | -1.568
11 | COCCCN(C)c1ncccc1I | 0.1394
12 | CN1CCN(Cc2cn3c(n2)CNCC3)CC1.Cl.Cl.Cl | -6.492
13 | COc1ccc(OCCN(C)C(=O)NC(C)c2nncn2C)cc1 (stereo unspecified) | 5.358
14 | O=C(O)C(F)(F)F.O=C(c1ccc(O)cc1)N1C[C@@H]2CCN(c3cccnc3)C[C@@H]2C1 | 9.269
15 | O=C(NCc1nncn1C1CC1)Nc1ccc(OC2CCC2)c(F)c1 | 8.636
16 | O=C(CN1CCCC1Cn1cncn1)NCCc1c(F)cccc1F (stereo unspecified) | -7.499
17 | O=C(O)[C@@]12CN(c3cnccn3)C[C@@H]1CN(C1CCCC1)C2 | 11.78
18 | CN1C(=O)CC(C(=O)O)C12CCN(Cc1cc(Cl)ccc1F)CC2 (stereo unspecified) | -0.96
19 | CC(C)(CNC(=O)Nc1cccc(-c2nccs2)c1)C(N)=O | 2.635
20 | N[C@@H](Cc1c[nH]cn1)C(=O)N1CCC(Oc2ccc(F)cc2)CC1 | 142.9
21 | c1cnn(CC2CCCN2Cc2nc(-c3ccoc3)no2)c1 (stereo unspecified) | -2.106
22 | O=C(O)C(F)(F)F.O=C([C@@H]1C[C@@H]2CCN(Cc3ccoc3)C[C@H]2O1)N1CCCC1 | 103.1
23 | COc1ncc(CN2CCOC(Cc3cccc4ccccc34)C2)cn1 (stereo unspecified) | -6.808
24 | C=Cc1ccc(C(=O)N2CCCC(Nc3ccccc3)C2)cc1 (stereo unspecified) | -22.58
25 | O=C(CCc1nccs1)N1CCN(c2ccc(Br)cn2)CC1 | 15.4
26 | CC(=O)NCC(=O)N1CCC2(CC1)NC(=O)CC2c1cccnc1.O=C(O)C(F)(F)F (stereo unspecified) | 7.13

Row | Compound | Percent Effect [%]
27 | CN1CCOC[C@H]1c1nc(-c2ccccc2)c[nH]1 | 1.409
28 | CCOc1ccccc1N(C)Cc1nccn1C | -5.564
29 | CCc1c(O)n(C(C)CC)c(SCC(=O)c2ccccc2)nc1=O (stereo unspecified) | 125.3
30 | Cc1ccc(S(=O)(=O)N2CCN(C)C3(CCC(=O)N(C)CC3)C2)s1 (stereo unspecified) | 14.37
31 | CCc1cc(NC2CCS(=O)(=O)C2)nc(N2CCCCC2)n1 (stereo unspecified) | -10.03
32 | Cc1cnn(CCCNC(=O)NC2CCN(CC(F)(F)F)C2=O)c1 (stereo unspecified) | -8.389
33 | O=C(O)C(F)(F)F.O=C1CC[C@]2(CC[C@@H](NC3CCOC3)CC2)N1Cc1ccccc1 (stereo partly specified) | -11.81
34 | Cc1cc(C)n(CC2CN(CC(=O)NC3CCCCC3)CCO2)n1 (stereo unspecified) | 116.8
35 | CC1(C(=O)N2CCOCC2)CN(Cc2c[nH]cn2)CCO1 (stereo unspecified) | 123.4
36 | CC(C)C(=O)NC1CC2(CCN(CC(=O)N(C)C)CC2)c2ccccc21.O=C(O)C(F)(F)F (stereo unspecified) | 105.8
37 | CC(C)c1csc(C2CCCN(C(=O)c3ccc(=O)n(C)c3)C2)n1 (stereo unspecified) | 2.326
38 | Cc1cc(C)c(CNC(=O)N2CCNC(=O)C2)c(=O)[nH]1 | -6.191
39 | Cc1cnccc1CN1C[C@@H](O)[C@H](Oc2ccccc2)C1 | -5.554
40 | O=C(O)C(F)(F)F.O=C(O)C(F)(F)F.c1csc(CN2CCCC3(COCCN(Cc4c[nH]nn4)C3)C2)c1 (stereo unspecified) | -6.971
41 | Cc1cc(C(=O)N2CCCC(n3nc(C)cc3C)C2)on1 (stereo unspecified) | 6.311
42 | CSc1ncc(CNCC2(N3CCCCC3)Cc3ccccc3C2)cn1 | -2.025
43 | Cc1cc(CNC(=O)NC(C)c2ccncc2)no1 (stereo unspecified) | -0.1893
44 | COc1ccc(SC(C)C(=O)N2CCC(C(N)=O)CC2)cc1 (stereo unspecified) | -1.042
45 | CC(NC(=O)NCCN1CCCCCC1=O)c1nncn1C (stereo unspecified) | -0.9457
46 | CCn1cnnc1C1CCN(C(=O)c2cnn(C(C)(C)C)c2)CC1 | 107
47 | Cc1nc(C)c(C(=O)N2CCCC(n3ccnc3C)C2)s1 (stereo unspecified) | 110.6
48 | COc1c(C(=O)N2CCNC(=O)C2)cnc2c1c(C)nn2C | 124.2
49 | CC1CCN(c2ccnc3ccc(Br)cc23)CC1 | -3.339
50 | Clc1cccc2c3c([nH]c12)CCN(Cc1cc2n(n1)CCNC2)C3 | -8.419
51 | CC(C)N1CCC2(CC1)CC(=O)N(Cc1cc(F)cc(F)c1)C2 | 84.47
